Results filed as inconclusive are left out.
Experiment: Confirmation Concentration-Response Assay for Agonists of the Thyroid Stimulating Hormone Receptor; note: reference of the scale not given here
Settings: HEK293 TSHR-CNG cells, membrane potential dye, cAMP; measured here: parental HEK293 counter-screen max
How it was run: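 A cyclic nucleotide gated channel serves as cAMP sensor in HEK 293 cells stably carrying TSHR, with depolarization detected by fluorescent dye at 590 nm after 30 min compound. Parental cells lacking TSHR run alongside.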

SMILES | max response [%]
COc1cc(/C=N/n2c(SC)nnc(C(C)(C)C)c2=O)ccc1O | -7.99
COCCNC(=O)C(c1ccccc1)N(Cc1cccs1)C(=O)Cn1nnc2ccccc21 (stereo not given) | 6.98
Cc1ccc(-n2nc(-c3ccc(N)cc3)cc2N)cc1 | -8.96
C=CCn1c(COc2ccccc2F)nnc1SCC(=O)N1CC(=O)Nc2ccccc21 | -6.56
Cc1nc2ccc(Br)cn2c(=O)c1Cl | -3.12
C=CCn1c(NCc2ccc3c(c2)OCO3)nc2ccccc21 | 13.4
Cc1oc(-c2cccc(Cl)c2)nc1CN1CCCC(C(=O)NC(C)c2ccc3c(c2)OCCO3)C1 (stereo not given) | 8.77
CC1(C)c2ccccc2N2CC(=O)NC21/C=C/c1ccco1 (stereo not given) | 9.74
Cc1cnc(NC(=O)c2ccc3c(c2)C(=O)N(Cc2ccco2)C3=O)s1 | -10.7
Cc1ccc(C)c(Cn2c(C(C)O)nc3ccccc32)c1 (stereo not given) | -2.8
O=C1C2C3CCCC3=C3CCCC3C2C(=O)N1c1ccc(Cl)cc1 (stereo not given) | -8.66
CCS(=O)(=O)N1CCN(C(C)CCc2ccccc2)CC1 (stereo not given) | -2.55
COc1ccc(C2Nc3ccccc3C(=O)N2Cc2ccco2)cc1COc1ccc(NC(C)=O)cc1 (stereo not given) | 21.9
NC(=O)c1nsc(C(=O)N(CC(=O)NCc2ccc3c(c2)OCO3)C2CCCCC2)c1N | 8.82
O=C1c2ccccc2C(=O)N1Cc1nc(-c2ccccc2)no1 | 21.1
CC1(C)c2ccccc2N2CCC(=O)NC21/C=C/c1ccco1 (stereo not given) | 13.4
CN(Cc1ccco1)C(=O)Cn1c(=O)oc2cc(S(=O)(=O)NCc3ccccc3)ccc21 | -3.7
COc1ccc(CNc2nc(SC)n[nH]2)cc1OC | 3.91
COc1cc(NC(=O)c2cc(-n3cnnc3)ccc2Cl)cc(OC)c1 | -1.27
Cc1nn(-c2ccccc2)c(N2CCCC2)c1/C=N/n1cnc2scc(-c3ccccc3)c2c1=O | 16.6
Cc1onc(-c2ccccc2Cl)c1C(=O)Nc1ccc(-n2nncc2-c2ccco2)cc1 | -3.47
O=C(C1COc2ccccc2O1)N1CCCC1 (stereo not given) | -1.94
CCOC(=O)C1C(=O)Nc2nc(C)nn2C1c1ccccc1 (stereo not given) | -7.34
Cc1occc1-c1nnc(SCC(=O)Nc2ccccc2)n1C(C)c1ccccc1 (stereo not given) | -10
O=C(Nc1ccc(N2CCOCC2)cc1)C1CC1 | 5.07
CC(=O)N1CCCc2cc(S(=O)(=O)N(CC(C)C)CC(C)C)ccc21 | 14.4
O=C1C=C(NCc2ccccc2)C2(CCCCC2)O1 | 16.9
Cc1onc(-c2ccccc2)c1C(=O)N1CCCSC1=Nc1ccccc1 | 18.9
Cc1ccccc1NC(=O)CSc1nnc(-c2ccoc2C)n1CCc1ccccc1 | 20.3
CSc1nc(NC(C)(C)C)nc(Oc2ccc(=O)[nH]n2)n1 | -2.82
